# Bioassay records (PubChem BioAssay)
# GPR32 ag = qHTS for Agonists of Human Resolvin D1 Receptor DRV1. activation, % at 76.9 µM. CHO-K1 GPR32 beta-arrestin PathHunter luminescence, 90 min; zero percent set by DMSO-only wells. 48,000 tested, 2.5% active;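 active = activation of at least 60% and not above a set upper limit, about 1 call in 100 departs from these limits; inconclusive = activation of 40% to 60%, or above that upper limit; inactive = activation under 40%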; also: 0% is about no effect
# Target sequence (O75388 whole entry, looked up): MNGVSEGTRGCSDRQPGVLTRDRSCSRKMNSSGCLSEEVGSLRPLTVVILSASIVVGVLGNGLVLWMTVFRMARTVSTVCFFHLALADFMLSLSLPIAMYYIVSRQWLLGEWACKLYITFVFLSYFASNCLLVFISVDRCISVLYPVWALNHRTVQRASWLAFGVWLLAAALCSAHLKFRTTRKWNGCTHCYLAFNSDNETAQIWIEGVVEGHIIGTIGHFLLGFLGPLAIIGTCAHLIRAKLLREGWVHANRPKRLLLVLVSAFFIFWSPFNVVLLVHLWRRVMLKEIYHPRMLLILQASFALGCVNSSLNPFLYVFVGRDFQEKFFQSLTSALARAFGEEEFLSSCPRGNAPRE
#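 PathHunter beta-arrestin recruitment in CHO-K1 cells stably expressing ProLink-tagged GPR32. Cells were exposed to compound for 90 min at 37 C, then chemiluminescence was read after 1 h detection at ambient temperature; DMSO served as basal control.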
# p53null 32C tox = qHTS Screen for Compounds that Selectively Target Cancer Cells with p53 Mutations: Cytotoxicity of p53 Null Cells at the Permissive Temperature. H1299-neo p53 null cells, ATP luminescence, 24 h, 32C. AID 903, 2007. Potency, µM (series often up to 46.1 µM), inactives show at the top dose activity change, negative = cytotoxicity, hits mostly cytotoxic. 55,000 tested, 0.62% active;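 also: potency is read from the fitted curve at half-maximal effect; 0% = DMSO only and -100% = full killing by 100 µM tamoxifen; nearly all actives have a fitted effect of over 55% in size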
#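 Cells lacking p53 (H1299-neo) are plated at 600 per well and allowed to settle overnight at 37C. Test compounds (up to 46 uM) are added and held 24 hours at 32C, then ATP is quantified by luminescence.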
# HTT promoter inh = Primary qHTS for Identification of Small Molecule Inhibitors of Huntingtin Promoter Activity. HEK293 HTT promoter firefly luciferase reporter, 24 h. Potency, µM (top dose mostly 57.5 µM), without a hit: top-dose activity change, negative = inhibition, actives largely listed as inhibitors. 48,000 tested, 0.93% active. AID 1508623, 2021; also: potency is read from the fitted curve at half-maximal effect; nearly all actives have a fitted effect of over 50% in size
#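 HEK293 Fluc reporter, 2,500 cells/well, 24 h pre-culture; cpds up to 57.5 uM final, 24 h 37 degrees C; Dual-Glo, 10 min RT; normalized vehicle = 0%, zero RLU = -100%.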
# p53null 39C tox = qHTS Screen for Compounds that Selectively Target Cancer Cells with p53 Mutations: Cytotoxicity of p53 Null Cells at the Nonpermissive Temperature; Potency, µM (top dose mostly 46.1 µM), for the others: at the top dose activity, negative = cell killing, most hits filed as cytotoxic; H1299 p53-null (neo) cells, 39C, ATPlite viability, 24 h; 55,000 tested, 0.97% active; AID 904, 2007;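 also: potency is read from the fitted curve at half-maximal effect; 0% = DMSO only and -100% = full killing by 100 µM tamoxifen; nearly all actives have a fitted effect of over 50% in size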
#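 Temperature-shift cytotoxicity format: compound titrations on p53-null or A138V-expressing H1299 cells held 24 hr at 39C, cell ATP then measured, AC50 from Hill model.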
# HTT-AS act = Primary qHTS for Identification of Small Molecule Activators of Huntingtin-Antisense Promoter Activity | 48,000 tested, 0.24% active | HEK293 HTT-AS promoter firefly luciferase reporter, 24 h; response scale: percent change from vehicle, -100% = no light | Potency, µM (doses to about 57.5 µM), for the others: at the highest dose activity change, positive = activation, most hits filed as activators; also: potency is read from the fitted curve at half-maximal effect; nearly all actives have a fitted effect of over 55% in size
#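 Luminescence was read after Dual-Glo reagent and a 10 min room-temperature incubation. Values were normalized to vehicle (0% activity) and zero RLU (-100% activity). Reporter HEK293 cells had been exposed to compounds (up to 57.5 uM final) for 24 h.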
# Starred values were filed as active, the others as inactive; ? = inconclusive; . = no result given; ! = not active in a repeat; [ ] = dose if it differs, or a comment. An excerpt weighted towards active compounds, which were near 3.9% of everything screened. Unless noted, calls follow the shape of the dose curve; as a rule, active = well fitted curve in the direction sought with a large enough effect; inconclusive = small, poorly fitted or top-dose-only effect, or another doubt; inactive = no such curve, though single readings can be large; an effect the other way counts as inactive or inconclusive.
SMILES,GPR32 ag,p53null 32C tox,HTT promoter inh,p53null 39C tox,HTT-AS act
COc1ccc(-c2cc(C(=O)Nc3ccn(Cc4ccc(C)cc4)n3)no2)cc1OC,78*,1%,.,-27%,.
COc1ccc(NS(=O)(=O)c2ccc(NC(=O)N3CCCC3)cc2)cc1,37,5%,?,25%,-22%
Cc1ccc(NC(=O)CSc2ncc(-c3ccccc3)[nH]2)cc1,-11,11%,-3%,-17%,-1%
CCN(CC)C(=O)c1ccc2c(c1)N(Cc1ccc(C(F)(F)F)cc1)C(=O)c1ccccc1S2,87*,33%,-23%,?,-21%
O=C(Nc1ccc(Br)cc1)c1ccc(F)c(S(=O)(=O)N2CCc3ccccc32)c1,-9,49%,14µM*,1%,-45%
c1ccc(-c2oc3ncnc(NC[C@@H]4CCCO4)c3c2-c2ccccc2)cc1,.,.,?,.,-40%
COc1ccc(-c2nc3ccccc3o2)cc1NC(=O)c1cccnc1,86*,-10%,-5%,?,9%
Cc1ccccc1CCNC(=O)c1ccc2c(c1)nc1n2CCOC1,-6,7.9µM*,8%,3.2µM*,?
CN(C)CCCN1c2ccccc2Sc2ccc(Cl)cc21,63*!,.,?,.,-35%
Cn1cc(-c2[nH]c3cc(NC(=O)[C@H](N)C4CCCCC4)cc4c3c2C=NNC4=O)cn1,.,.,?,.,-33%
CC(=O)NC(CS)C(=O)O (configuration not stated),.,.,1%,.,-9%
CCOc1ccc(-c2nonc2NC(=O)c2oc3ccc(Br)cc3c2C)cc1,-4,13µM*,?,?,-41%
COc1ccc(C(=O)NC(c2ccc(Cl)cc2)c2cc(Cl)c3cccnc3c2O)cc1 (configuration not stated),-41,?,18µM*,17%,-59%
Cc1ccc(NC(=O)CCc2c(C)nn(-c3ccc(N4CCCCC4)nn3)c2C)cc1F,-9,?,.,7.9µM*,.
Cc1nnc(SCC(=O)NCc2cccc(F)c2)c2nn(-c3ccccc3)c(C)c12,5,22%,?,27%,-49%
O=C(Nc1nc(-c2ccc(Br)cc2)ns1)c1ccccc1F,60*,-18%,-9%,-11%,-7%
COc1cc(N2CCN(C)CC2)ccc1Nc1nc(N)c(C(=O)c2c(Cl)cccc2Cl)s1,.,.,-12%,.,-7%
Nc1ccc(-c2ccc3ncc4ccc(=O)n(-c5cccc(C(F)(F)F)c5)c4c3c2)cn1,.,.,?,.,-37%
Cc1cc(NC(=O)CN(C)S(=O)(=O)c2ccc3c(c2)CCCC(=O)N3)ccc1Br,49,-8%,25µM*,-21%,-50%
CC(Nc1ncnc2c1cnn2-c1cccc(Cl)c1)c1ccccc1 (configuration not stated),91*,?,3%,?,29%
N[C@@H](CC(=O)N1CCn2c(nnc2C(F)(F)F)C1)Cc1cc(F)c(F)cc1F,.,.,4%,.,-3%
COc1ccc(NS(=O)(=O)c2ccc3[nH]c4c(c3c2)CCCC4)cc1Cl,90*,12%,-19%,-19%,-35%
COc1ccc(S(=O)(=O)Nc2cccc(-c3ccc(N4CCCCC4)nn3)c2)cc1F,-6,13µM*,.,20µM*,.
CC1CCn2c(nc3cc(C(=O)NCCc4ccccc4)ccc32)C1 (configuration not stated),0,13µM*,2%,25µM*,?
COC(=O)c1ccc(-c2nc3cc(N)ccc3o2)cc1,.,?,.,-14%,.
SMILES,GPR32 ag,p53null 32C tox,HTT promoter inh,p53null 39C tox,HTT-AS act
Cc1cc(C)cc(NS(=O)(=O)c2ccc(-n3cccn3)cc2)c1,7,7%,?,11%,-35%
CC(=O)N(c1onc(C)c1C)S(=O)(=O)c1ccc(N)cc1,26,.,2%,.,6%
O=C(c1cc(-c2cccc(Cl)c2)on1)N1CCCCC1,66*,-30%,.,?,.
Cc1cc(Nc2cc(N3CCN(C)CC3)nc(C=Cc3ccccc3)n2)n[nH]1,.,.,?,.,-32%[116 µM]
CCOc1ccc(NC(=O)Cn2c(=O)oc3cc(S(=O)(=O)N4CCC(C)CC4)ccc32)cc1,117*,3%,10µM*,-3%,-49%
CC(=O)Nc1ccc(Nc2ncnc3sc4c(c23)CCCC4)cc1,97*,4%,11%,9%,-12%
Cc1ccc(OCc2nc(-c3ccc(C(=O)NCCc4ccc(S(N)(=O)=O)cc4)cc3)oc2C)cc1,82*,-3%,?,-12%,-26%
CC(=O)Nc1cccc(-n2c(=O)n(C3CC3)c(=O)c3c(Nc4ccc(I)cc4F)n(C)c(=O)c(C)c32)c1,.,.,10%,.,4%
Cc1cccc(N(C)C(=S)Oc2ccc3c(c2)C2CCC3C2)c1 (configuration not stated),0,.,11%,.,-7%
CSc1ccc(CCNC(=O)CCCn2c(=O)c3cccn3c3ccccc32)cc1,-26,59%,-23%,13µM*,-28%
CCc1ccc(NC(=O)C2CCN(c3nc(-c4ccc(OC)cc4)no3)CC2)cc1,-7,-8%,?,-14%,-48%
CSc1ccc(Cn2nnc(C(=O)Nc3ccc(C)cc3Cl)c2N)cc1,99*,-2%,4%,-2%,-27%
C[C@@H](O[C@H]1OCCN(Cc2n[nH]c(=O)[nH]2)[C@@H]1c1ccc(F)cc1)c1cc(C(F)(F)F)cc(C(F)(F)F)c1,.,.,?,.,-48%
CN(C)c1ccc(CNS(=O)(=O)c2ccc3[nH]c4c(c3c2)CCCCC4)cc1,49,19%,?,32%,-37%
O=c1cc(N2CCOCC2)oc2c(-c3cccc4c3sc3ccccc34)cccc12,.,.,-11%,.,-15%
Cc1oc(-c2ccc(C(=O)NCc3ccccc3)cc2)nc1CS(=O)(=O)c1ccccc1,?,-3%,?,16%,0%
COc1ccccc1Nc1nn2c(=O)c3ccc(C(=O)NCc4cccs4)cc3nc2s1,-6,10µM*,-32%,?,-34%
COC(=O)c1ccc(NS(=O)(=O)c2ccc(-n3cccn3)cc2)cc1,-7,-4%,-17%,4%,-18%
COc1cccc(C(=O)Nc2nc(-c3nnn(-c4cc(C)ccc4C)c3C)ns2)c1,31,6%,?,-13%,-31%
O=C(Nc1nc2c(F)cccc2s1)c1ccc(S(=O)(=O)N2CCCc3ccccc32)cc1,-6,0%,1%,?,-9%
COc1cccc(CNCCSc2nnnn2C)c1OCc1ccc(F)cc1,81*,10%,-7%,-24%,-20%
